According to PubChem BioAssay (NCATS):
Inconclusive results are not listed. Active and inactive are the calls of the source. Calls come from the whole dose curve; as a rule, active = well fitted inhibition curve with a large enough effect; inconclusive = small, poorly fitted or top-dose-only effect; inactive = flat fitted curve, though single readings scatter.

How the values were obtained:
Experiment in all cases: qHTS profiling for inhibitors of Plasmodium falciparum proliferation (AID 504749); note: nearly all actives have a fitted effect of over 60% in size
Settings in all cases: P. falciparum in erythrocytes, SYBR Green DNA, 72 h; series mostly up to 28.7 µM
[1] = test system: CP256
Procedure, shortened: (§1)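 P. falciparum-infected erythrocytes (0.3% parasitemia, 2.5% hematocrit final) were exposed to compounds for 72 h at 37 C in 5% CO2, then lysed with SYBR Green buffer overnight at room temperature; parasite DNA fluorescence was normalized to artemisinin and DMSO controls.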

[2] = test system: CP260
Procedure, shortened: as §1

[3] = test system: CP262
Procedure, shortened: as §1

[4] = test system: CP265
Procedure, shortened: as §1

[5] = test system: CP268
Procedure, shortened: as §1

[6] = test system: CP269
Procedure, shortened: as §1

[7] = test system: CP297
Procedure, shortened: as §1

[8] = test system: CP305
Procedure, shortened: as §1

[9] = test system: CP315
Procedure, shortened: as §1

[10] = test system: CP325
Procedure, shortened: as §1

[11] = test system: CP329
Procedure, shortened: as §1

[12] = test system: DFO2036
Procedure, shortened: as §1

[13] = test system: DIV14
Procedure, shortened: as §1

[14] = test system: DIV17
Procedure, shortened: as §1

[15] = test system: DIV30
Procedure, shortened: as §1

[16] = test system: Dd2
Procedure, shortened: as §1

[17] = test system: ECU
Procedure, shortened: as §1

[18] = test system: FAB9
Procedure, shortened: as §1

[19] = test system: HB3
Procedure, shortened: as §1

[20] = test system: JCK
Procedure, shortened: as §1

[21] = test system: P93_24
Procedure, shortened: as §1

[22] = test system: P94_40
Procedure, shortened: as §1

[23] = test system: PAD
Procedure, shortened: as §1

[24] = test system: PC15
Procedure, shortened: as §1

[25] = test system: PC26
Procedure, shortened: as §1

[26] = test system: PC49
Procedure, shortened: as §1

[27] = test system: SC27B
Procedure, shortened: as §1

[28] = test system: TAB113
Procedure, shortened: as §1

Measured: Potency

C=C1C(=O)O[C@@H]2[C@@H]1CC/C(C)=C\CC[C@@]1(C)O[C@H]21
inactive: all assays above
